Source: PubChem BioAssay AID588726 (The Scripps Research Institute Molecular Screening Center, 2011)
About 8,200 (2.3%) of roughly 360,000 compounds were called active. Many of the other results were omitted from the sample, so actives are more common in it than they were. A number with no mark means an inactive call. Rule as the data show it: active = inhibition above about 27%; inactive = the rest.

Target: Fructose-bisphosphate aldolase (Mycobacterium tuberculosis (strain ATCC 25618 / H37Rv)) (UniProt P9WQA3)
Sequence (P9WQA3 whole entry, looked up): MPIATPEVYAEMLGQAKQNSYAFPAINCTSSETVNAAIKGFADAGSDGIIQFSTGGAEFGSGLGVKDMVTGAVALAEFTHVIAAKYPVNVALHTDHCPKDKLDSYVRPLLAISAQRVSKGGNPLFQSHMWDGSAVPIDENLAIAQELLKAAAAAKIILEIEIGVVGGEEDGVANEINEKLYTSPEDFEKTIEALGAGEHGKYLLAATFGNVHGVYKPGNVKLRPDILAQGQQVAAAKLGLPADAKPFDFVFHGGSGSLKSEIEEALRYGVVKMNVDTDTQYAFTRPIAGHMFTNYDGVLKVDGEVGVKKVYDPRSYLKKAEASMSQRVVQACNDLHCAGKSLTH
Assay: M. tuberculosis aldolase activity blockers – biochemical, fluorescence, strain H37Rv, primary screen (AID 588726);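 also: 0% = vehicle and 100% = reference inhibitor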
Conditions: purified M. tuberculosis FBA, fluorescence read-out, at 1 µM, stronger effect = higher value

| SMILES | inhibition |
| --- | --- |
| CCOC(=O)C1(Cc2ccc(Cl)cc2)CCN(C(=O)C2=NNC(=O)CC2)CC1 | -6.86% |
| COc1cccc2cc(S(=O)(=O)c3ccc(C)cc3)/c(=N/NS(=O)(=O)c3ccc(C)cc3)oc12 | -1.11% |
| CC(C)(C)NC(=O)COc1ccc(CNc2ccc3[nH]c(=O)[nH]c3c2)cc1 | 64.6% (active) |
| O=C1c2ccccc2C(=O)C1c1ccccc1 | 4.16% |
| CN(C)CCCn1c(N)c(C#N)c2nc(C#N)c(C#N)nc21 | 61.1% (active) |
| COc1ccc(NC(=O)c2cccc3c2C(=O)N(CC2CCCO2)C3)cc1OC (stereo not given) | -1.34% |
| O=C(CCCN1C(=O)CSc2ncccc21)N1CCN(c2cccc(C(F)(F)F)c2)CC1 | 3.32% |
| COc1cc(CCN=Cc2ccccc2O)c([N+](=O)[O-])cc1OC | 1.91% |
| Cc1ccc(OCC(=O)NC(C)c2ccccc2)c([N+](=O)[O-])n1 (stereo not given) | -3.72% |
| CC(C)=CCCC1(C)C=Cc2c(ccc3c2[nH]c2cc(O)c(C)cc23)O1 (stereo not given) | -3.09% |
| COc1ccc(C)cc1NC(=O)c1cc(-c2ccccc2)nc2c1cnn2C(C)C | 1.87% |
| N#CCC(=O)NC1CCC(CC2CCC(NC(=O)CC#N)CC2)CC1 (stereo not given) | 3.18% |
| CCN(CC)c1ccc2cc(C(=O)O)c(=O)oc2c1 | 36.2% (active) |
| CN1C[C@@H](CO)O[C@@H](n2cnc3c(N4CCN(CCO)CC4)ncnc32)C1 | -1.44% |
| CC(C)(C)n1nc(Cc2cccc3ccccc23)c(C#N)c1N | -0.08% |
| Cc1ccnc(NC(=O)C2CCN(S(=O)(=O)c3c(C)c(C)cc(C)c3C)CC2)c1 | 1.99% |
| COc1ccc(Cl)cc1NC(=O)c1cccc(N2C(=O)C3CC=CCC3C2=O)c1 (stereo not given) | -2.03% |
| Cc1nc(=O)c(-c2ccccc2)c(C)n1-c1ccc(Br)cc1 | 2.14% |
| Fc1ccc(CSc2nnc(-c3cc4c(s3)-c3ccccc3CC4)o2)cc1 | 154% (active) |
| CC(C)(C)OC(=O)C[C@@H]1C/C=C\C[C@H](CC(=O)N[C@@H](CO)Cc2ccccc2)C(=O)N[C@H](Cc2ccccc2)COC1=O | 3.41% |
| C=CC[C@@H](CC(=O)N[C@@H](CO)Cc1ccccc1)C(=O)N[C@H](COC(=O)[C@H](CC=C)CC(=O)OC(C)(C)C)Cc1ccccc1 | 3.8% |
| Cc1ccc2nc(-c3ccccc3)c(CC3CCCCC3)n2c1 | 3.26% |
| COc1ccc(CNC(=O)c2ccc3oc(C(C)C)nc3c2)cc1 | 0.16% |
| OCC1(CO)CC2(C1)CC(CO)(CO)C2 | 0.01% |
| CC(=O)Nc1ccc(-c2cn3cccnc3n2)cc1 | 566% [above what the read-out allows, likely interference] (active) |
| CC1(C)Cc2c(sc3nc(SCC(=O)NCc4ccccc4)n(-c4ccccc4)c(=O)c23)CS1 | 1.67% |
| O=C(O)CC(Cn1cnnn1)c1ccccc1 (stereo not given) | 3.12% |
| CCOC(=O)c1c(-c2ccccc2)oc2ccc(OC(=O)N(C)C)cc12 | 38.7% (active) |

| SMILES | inhibition |
| --- | --- |
| CCOc1c2ccc(C(=O)NCc3ccc4c(c3)OCO4)cc2nn1C | 50.2% (active) |
| Cc1nc2ccccn2c(=O)c1NC(=O)c1cccs1 | 3.76% |
| CCCCCN(C(=O)NC(=O)Nc1ccccc1OC)S(C)(=O)=O | -0.28% |
| COc1ccc(C(=O)N2CCCN(C)CC2)c(OC)c1 | 1.38% |
| Cc1ccc(S(=O)(=O)NCc2nc3ccccc3c(=O)n2N)cc1 | 0.87% |
| COc1ccccc1C(=O)Nn1c(-c2cccs2)nc2ccccc2c1=O | 0.05% |
| CN(C)S(=O)(=O)c1ccc(NC(=O)N2CCOCC2)cc1 | 3.98% |
| COc1ccc(-n2c(C)cc(C(=O)CN3C(=O)NC4(CCc5ccccc54)C3=O)c2C)cc1 (stereo not given) | 1% |
| CN(C)S(=O)(=O)c1cccc(NC(=S)N/N=C/C(=O)c2ccccc2)c1 | -3.5% |
| C#CCCOC(=O)N1C2=NC(C(=O)OC)=C(C(=O)OC)[C@@H]3N(C)c4ccc(OC)cc4[C@]23C[C@H]1C(=O)OC | 5.83% |
| CCCCNC(=O)c1onc(CSc2cccc(OC)c2)c1C(=O)O | 1.62% |
| COc1ccc(NC(=O)CCC(=O)N2CCN(S(=O)(=O)c3ccc(C)cc3)CC2)c(OC)c1 | -0.33% |
| Cc1c(CN2CCCCC2)c(O)n(CCO)c(=O)c1C#N | 2.47% |
| Cc1ccccc1-c1csc(C(O)c2cccc(Cl)c2)n1 (stereo not given) | -4.41% |
| CC(=O)N1N=C(c2ccccc2)OC1c1cccnc1 (stereo not given) | -0.2% |
| CCCCOc1ccc(-c2nnc(-c3ccco3)o2)cc1 | 46.1% (active) |
| O=C(O)CCc1nc2cc(Cl)ccc2n(Cc2ccccc2)c1=O | 1.59% |
| Cc1[nH]nc(-c2ccc(OCc3cnn(-c4ccccc4)c3)cc2O)c1Oc1ccc(Cl)cc1 | 3.96% |
| Cc1ccnc(NS(=O)(=O)c2ccc(NC(=O)c3oc4ccc(F)cc4c3C)cc2)n1 | 1.55% |
| O=C1CC(c2cccc(Br)c2)C2=C(CCCC2=O)N1 (stereo not given) | 11.8% |
| COc1ccc(C(=O)Nc2ccc(C(=O)NCC3CCCO3)cc2)c(OC)c1OC (stereo not given) | -1.55% |
| CCN(C(=O)COC(=O)c1ccc(COc2ccc3c(C)cc(=O)oc3c2)cc1)C1CCS(=O)(=O)C1 (stereo not given) | 44.6% (active) |
| O=C(CN(Cc1ccc(Br)cc1)S(=O)(=O)c1ccccc1)NCc1ccncc1 | 3.05% |
| COc1cc(Cn2c3ccc(NC(=O)CC(C)c4ccccc4)cc3c(=O)n2C)ccc1F (stereo not given) | 146% (active) |
| CCc1ccc(C(=O)NN=C2CCCCCC2)s1 | 2.93% |
| Cc1ccc(C(=O)NNC(=O)CSc2nnc3ccccn23)cc1 | 0.48% |
| CCn1c(SC)nc(O)c(C(c2ccc(OC)c(O)c2)c2c(O)nc(SC)n(CC)c2=O)c1=O | 0.76% |
